Out of some 290,000 compounds screened, about 4,200 (1.4%) were called active. What follows is part of a selection rich in actives, with near analogues and random picks from the rest. A number with no mark means an inactive call.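 Rule for the calls: active = binding response more than 3 SD above or below the average of its plate-row segment, actives on both sides; inconclusive = wells at one plate position flagged as instrument error; inactive = the rest.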

Chain of Mitogen-activated protein kinase kinase kinase 3 (Homo sapiens) (Q99759 whole entry, looked up): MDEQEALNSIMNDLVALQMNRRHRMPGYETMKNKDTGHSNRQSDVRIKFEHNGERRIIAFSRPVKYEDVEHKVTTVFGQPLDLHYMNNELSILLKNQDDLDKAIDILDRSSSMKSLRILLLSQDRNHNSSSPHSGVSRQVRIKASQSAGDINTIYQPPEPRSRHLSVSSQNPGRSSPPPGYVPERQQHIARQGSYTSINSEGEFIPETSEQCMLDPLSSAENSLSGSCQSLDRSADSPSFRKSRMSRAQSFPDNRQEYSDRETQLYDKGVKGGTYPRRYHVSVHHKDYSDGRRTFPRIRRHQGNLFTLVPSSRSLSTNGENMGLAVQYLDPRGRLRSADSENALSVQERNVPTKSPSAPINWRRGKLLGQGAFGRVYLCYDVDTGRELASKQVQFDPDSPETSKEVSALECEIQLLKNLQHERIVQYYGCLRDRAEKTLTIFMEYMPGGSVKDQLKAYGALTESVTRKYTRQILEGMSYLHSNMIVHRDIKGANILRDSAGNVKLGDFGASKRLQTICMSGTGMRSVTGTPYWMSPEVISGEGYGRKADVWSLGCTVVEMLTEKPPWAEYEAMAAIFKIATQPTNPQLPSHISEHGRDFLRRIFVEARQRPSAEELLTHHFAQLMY

This assay addresses Mitogen-activated protein kinase kinase kinase 3 (Homo sapiens) (UniProt Q99759). As to the kind of experiment: modulators of MEKK3-MEK5 PB1 binding, primary screen, biochemical, wildtype MEKK3, multiplex bead flow cytometry, Alexa488-MEK5 (AID 1529).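 Note: Alexa488 bead fluorescence after subtracting the streptavidin-only scavenger bead signal.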 The conditions noted are these: bead-based flow cytometry, Alexa488-MEK5 binding to MEKK3; at 10 µM; actives lie on both sides; 0 = blocked by unlabeled MEK5, 100 = vehicle. Background: A flow cytometer gives signals particle by particle.
As to `Nc1ccccc1Sc1ccc(C(F)(F)F)cc1[N+](=O)[O-]`, the binding response (% of control) was 107%.
Take `Cn1c2ccccc2c(=O)c2c(=O)n(Cc3ccco3)c(COc3ccccc3)nc21`: the binding response (% of control) is 130% (active).
In the case of `COC(=O)C1(C)NC(c2ccccc2OC)C2C(=O)N(c3ccccc3)C(=O)C21` (stereo unspecified), the binding response (% of control) was 104%.
With `COc1ccc(CNc2nnnn2C)cc1` the figure was 51% [inhibitor] (active).
With `O=C(CC(c1ccccc1)c1ccccc1)NCC(O)c1ccc([N+](=O)[O-])cc1` (stereo unspecified), the binding response (% of control) was 101%.
For `CC1(C)OC(=O)N2CCc3ccccc3C21C` (stereo unspecified), the binding response (% of control) was 129% (active).
Consider `COc1ccc(C(=O)OCC(=O)Nc2cccc(C(C)=O)c2)cc1OC`, for which the binding response (% of control) is 100%.
Take `O=C(Cn1cc(/C=N/NC(=O)c2cccc(C(F)(F)F)c2)c2ccccc21)Nc1ccc(F)cc1`: the binding response (% of control) was 103%.
Consider `Cc1no[n+]([O-])c1COc1ccccc1/C=C1\NC(=S)NC1=O`, for which the binding response (% of control) is 126% (active).
For `CC(=O)Nc1ccc(NC(=S)NC(=O)c2ccc([N+](=O)[O-])c(C)c2)cc1`, the binding response (% of control) is 97%.
In the case of `COc1cc([N+](=O)[O-])ccc1NC(=O)CN1CCCC1`, the binding response (% of control) is 104%.
Consider `CC1=NN(C(=O)CCc2ccccc2O)C(O)(C(F)(F)F)C1` (stereo unspecified), for which the binding response (% of control) is 90%.
For the compound `O=S(=O)(c1ccccc1)c1nc(Cc2ccccc2)oc1N1CCOCC1`, the binding response (% of control) is 98%.
Consider `CS(=O)(=O)Nc1ccc(C2=NN(S(C)(=O)=O)C(c3cccs3)C2)cc1` (stereo unspecified), for which the binding response (% of control) was 10% [inhibitor] (active).
On to `Cc1cccc(NC(=O)c2cc([N+](=O)[O-])ccc2N2CCN(C)CC2)c1`, for which the binding response (% of control) was 105%.
For the compound `Cn1ccnc1-c1nnn(-c2ccc(F)cc2)n1`, the binding response (% of control) was 95%.
Turning to `Cc1cccc(CSc2nnc(C)c(=O)n2N)c1`, the binding response (% of control) was 128% (active).
With `COc1ccc(C(=O)NCc2nnc(SCC(=O)NC3=NCCS3)n2C)cc1`, the binding response (% of control) is 71% [inhibitor] (active).
Consider `Cc1nc2ccc(S(=O)(=O)NCC(=O)O)cc2s1`, for which the binding response (% of control) was 106%.
`CO/N=C(\N)c1ccc([N+](=O)[O-])cc1`: the binding response (% of control) was 98%.
Take `Cc1ccccc1N1CCN(C2CCCN(C(=O)c3ocnc3C)C2)CC1` (stereo unspecified): the binding response (% of control) was 106%.
The figure for `FC(F)(F)c1nc(-c2ccccc2)ncc1-c1nnnn1-c1ccccc1` is 48% [inhibitor] (active).
As to `CCOC(=O)c1ccc(NC(=S)Nc2cc(C)cc(C)n2)cc1`, the binding response (% of control) is 77%.
Turning to `COc1ccc2nc(Nc3nc(-c4cc5ccccc5oc4=O)cs3)sc2c1`, the binding response (% of control) is 82%.
Regarding `COC(=O)c1nc2n(n1)C(c1ccc([N+](=O)[O-])cc1)C(C(=O)Nc1ccc(Cl)cc1)=C(C)N2` (stereo unspecified), the binding response (% of control) was 139% (active).
Regarding `C=CCN1C(=NC(=O)COc2ccccc2)SC2CS(=O)(=O)CC21` (stereo unspecified), the binding response (% of control) was 102%.
On to `C=C(C)C1CC=C(C)/C(=N\NC(=O)CNc2ccccc2OC)C1` (stereo unspecified), for which the binding response (% of control) is 128% (active).
On to `Cc1ccc(S(=O)(=O)/N=S(\C)C(C)C)cc1` (stereo unspecified), for which the binding response (% of control) was 2% [inhibitor] (active).
For the compound `Cc1cc(C(=O)NCCCc2ccccc2)no1`, the binding response (% of control) is 99%.
As to `COC(=O)CCc1sc(Nc2ccc(Br)cc2)nc1-c1ccc(OC)cc1`, the binding response (% of control) is 136% (active).
As for `O=C(Nc1ccc(Cl)cc1)Nc1ccc(C(=O)N2CCOCC2)cc1`, the binding response (% of control) was 103%.
Take `CCOc1ccc(NC(=O)Nc2cc(C)on2)cc1`: the binding response (% of control) is 102%.
Consider `COc1cc2c(cc1OC)CN(C(=O)c1ccc(S(=O)(=O)N3CCCCCC3)cc1)CC2`, for which the binding response (% of control) is 132% (active).
With `O=C(NCc1ccccc1)C1=C[C@@H](c2ccccc2)C[C@@H](OCCCCO)O1` the figure was 101%.
As for `CCOC(=O)C1CCN(C(=O)CN2C(=O)c3cccnc3Oc3ccc(C)cc32)CC1`, the binding response (% of control) is 103%.
On to `C/C(=N\NC(=O)CNc1cccc2ccccc12)c1ccc(Br)s1`, for which the binding response (% of control) is 103%.
The figure for `Cc1ccc2oc(C(=O)N3CCN(C)C[C@@H]3C(C)C)c(C)c2c1` is 102%; for `Cc1ccc(CC2C(=O)N(c3ccc(F)cc3)C(=O)C2C)cc1` (stereo unspecified) it is 99%; for `Cc1ccc(S(=O)(=O)N2CCC3(CC2)OCCO3)c(C)c1` it is 101%.
`Cc1[nH][nH]c(=O)c1C(c1ccc2c(c1)OCO2)c1c(C)[nH][nH]c1=O`: the binding response (% of control) is 102%.
Regarding `CC(=O)N(c1ccc2oc(=O)sc2c1)S(=O)(=O)c1ccc(C)cc1`, the binding response (% of control) was 103%.
As to `CCCCCc1c(C)nc(N2CCN(Cc3ccc4c(c3)OCO4)CC2)[nH]c1=O`, the binding response (% of control) was 98%.
As to `COc1ccc(/C=C2\SC(=O)N(CCC(=O)NCCCn3ccnc3)C2=O)cc1`, the binding response (% of control) was 100%.
As for `CC(C)CC(=O)NC(=S)NCc1ccccc1`, the binding response (% of control) was 141% (active).
Turning to `CCOc1ccc(C(=O)Nc2cc(OC)ccc2OC)cc1`, the binding response (% of control) was 97%.
Take `CCSc1nnc(SCC(=O)NNC(=O)c2ccccc2F)s1`: the binding response (% of control) was 101%.
In the case of `O=C(O)CSCc1nc2ccccc2s1`, the binding response (% of control) was 96%.
`CCOC(=O)N1CCN(C(=O)CNC(=O)Cc2ccc(Cl)cc2)CC1`: the binding response (% of control) was 99%.
Take `O=C(Cn1cc(C(=O)C2CC2)c2ccccc21)Nc1ccccc1Cl`: the binding response (% of control) was 99%.
The figure for `O=C(CCNS(=O)(=O)c1cccs1)N1CCN(c2ccc(F)cc2)CC1` is 102%; for `COc1cccc(OCC(=O)NNC(=O)c2cnccn2)c1` it is 2% [inhibitor] (active); for `O=C(Cc1ccccc1)Nc1cccc(NC(=O)c2ccccc2)c1` it is 98%.
As for `O=C(O)CC(Cc1ccccc1)C(=O)Nc1ccc([N+](=O)[O-])cc1` (stereo unspecified), the binding response (% of control) was 128% (active).
Take `Fc1ccc2c(c1)C(c1cccnc1)=NNC(c1cccs1)=N2`: the binding response (% of control) is 107%.
`CN(C)CCOCCOc1ccc(Cl)c2ccccc12`: the binding response (% of control) was 78%.
On to `CC(C)(C)n1nc(Cc2cccc3ccccc23)c(C#N)c1N`, for which the binding response (% of control) is 101%.
For `CCOCCCNC(=O)c1ccc(CS(=O)(=O)c2cccc(C(F)(F)F)c2)o1`, the binding response (% of control) was 101%.
As for `COc1ccc(Cl)cc1NC(=O)CNc1ccccc1F`, the binding response (% of control) is 104%.
With `C/C(=N\Nc1ncc(Cl)cc1Cl)c1cccs1` the figure was 103%; with `CCOC(=O)CNC(=O)CSc1ncccc1-c1nc2ccccc2[nH]1`, 108%.
Regarding `Cc1cc(-c2csc(N)n2)c(C)n1Cc1ccccc1`, the binding response (% of control) was 91%.
For the compound `CCCc1cc(=O)[nH]c(SCC(=O)N2C(C)CCCC2C)n1` (stereo unspecified), the binding response (% of control) is 107%.
On to `CCc1ccnc(NC(=O)Nc2ccc(OCc3ccccc3)cc2)c1`, for which the binding response (% of control) was 104%.
With `COc1ccc(C(=O)O/N=C(\N)c2ccccn2)cc1[N+](=O)[O-]` the figure was 107%; with `CC(CN1CCOCC1)OC(=O)c1ccc(C(C)(C)C)cc1` (stereo unspecified), 106%.
With `CC1=C(N2CCN(c3ncccn3)CC2)CCC1=O`, the binding response (% of control) is 103%.
Take `O=C(Nc1ccccc1N1CCN(C(=O)c2ccccc2)CC1)c1ccco1`: the binding response (% of control) was 100%.
Regarding `CCOCCCN(C)C1CCN(C(=O)c2oc3ccccc3c2NC(=O)COc2cccc(C)c2)CC1`, the binding response (% of control) is 105%.
`COc1ccc(Cl)cc1-n1c(C)cc(C(=O)OCC(=O)N2CC(=O)Nc3ccccc32)c1C`: the binding response (% of control) was 105%.
The figure for `NC(=O)C1=C[C@@H](c2ccc3c(c2)OCO3)C[C@@H](OCCCCO)O1` is 102%; for `COc1ccc(C(=O)CSc2nnc(COc3ccccc3)n2Cc2ccco2)cc1` it is 102%.
As to `COc1ccc(/C=C2\SC(=S)N(CCCC(=O)NC3CCCC3)C2=O)cc1OC`, the binding response (% of control) was 96%.
Take `COc1ccc(CCNS(=O)(=O)c2cccc([N+](=O)[O-])c2)cc1`: the binding response (% of control) is 111%.
As for `Cc1c(C)c(C)c2[nH]c(=S)[nH]c2c1C`, the binding response (% of control) was 101%.
Consider `Cc1ccc(CNC(=O)Cn2c(=O)c3sccc3n(Cc3cccc([N+](=O)[O-])c3)c2=O)cc1`, for which the binding response (% of control) is 141% (active).
Turning to `COc1ccc(S(=O)(=O)Nc2ccc3oc(C)c(C(C)=O)c3c2)cc1`, the binding response (% of control) was 122% (active).
On to `COc1ccccc1C(=O)Nn1c(-c2cccs2)nc2ccccc2c1=O`, for which the binding response (% of control) was 111%.
Regarding `C=CCSc1nnc2c(n1)-c1cccc3cccc-2c13`, the binding response (% of control) was 104%.
With `Cc1nc2ccc(S(=O)(=O)NC(C(=O)N3CCCCCC3)C(C)C)cc2s1` (stereo unspecified), the binding response (% of control) was 105%.
For the compound `COc1cc(CNCc2ccc3c(c2)OCO3)c([N+](=O)[O-])cc1OC`, the binding response (% of control) was 95%.
As for `CCO[C@@H]1OC(C(=O)N2CCOCC2)=C[C@H](C)[C@H]1CCCO`, the binding response (% of control) was 99%.
Turning to `Cc1ccc(-c2noc(CSc3nnc(-c4ccncc4)n3-c3ccc(F)cc3)n2)cc1`, the binding response (% of control) was 106%.
Turning to `NC(=O)c1c(NC(=O)c2ccccc2)sc2c1CCCC2`, the binding response (% of control) was 102%.
On to `CC(C)(C)C(=O)Nc1ccc(-c2cn3cccnc3n2)cc1`, for which the binding response (% of control) was 107%.
With `CC(c1cccnc1)N(CCN(C)C)C(=O)Nc1ccc(Cl)c(Cl)c1` (stereo unspecified), the binding response (% of control) was 96%.
Turning to `COC(=O)c1cc(C(=O)OC)cc(N2C(=O)CC(N3CCN(c4ccccc4)CC3)C2=O)c1` (stereo unspecified), the binding response (% of control) is 103%.
The figure for `COc1ccc(N2CCN(Cc3nnc(-c4ccccc4)o3)CC2)cc1` is 139% (active); for `COc1ccc(CC(=O)N2N=C(C)CC2(O)C(F)(F)F)cc1` (stereo unspecified) it is 129% (active); for `CCc1c(C)sc(NC(=O)c2cccs2)c1C(N)=O` it is 100%.
With `CN(c1ccccc1)c1ccc(/C=c2\s/c(=C(/C#N)C(=O)C(C)(C)C)n(Cc3ccco3)c2=O)cc1`, the binding response (% of control) is 47% [inhibitor] (active).
In the case of `CN(C)C(=O)CCC(=O)N1CCCCC1C(=O)Nc1ccc(Oc2ccccc2F)cc1` (stereo unspecified), the binding response (% of control) was 105%.
With `COc1ccc(CCNC(=O)CSCc2ccc(Br)cc2)cc1OC` the figure was 104%; with `Cc1cnc(CN(C)C(=O)C2CCC(=O)N(CCc3cccc(F)c3)C2)[nH]1` (stereo unspecified), 104%; with `COC(C[C@@H]1O[C@@H]1C(=O)[C@H](C)OCc1ccccc1)OC`, 98%.
Regarding `CC(C)CC(=O)Nc1ccc(Cc2ccncc2)cc1`, the binding response (% of control) was 104%.
The figure for `O=C(Nc1cccc(F)c1)NC1CCCc2ccccc21` (stereo unspecified) is 99%.
